# Measured values published in the supplement of paper PMC6555819.
# Test system: VDR:RXRa (NR concentration 270 nM, RXRa partner concentration 90 nM)
# Test: PBM binding z-score (relative to random genomic background probes); higher = stronger binding; sequences stand for … in GC…GCGATTGACAGCGTAGAATGAAGG
# Experimental: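 Protein-binding microarray (Agilent 4x180K custom design, double-stranded 60-nt probes: 5' GC cap, 34-nt variable region, 24-nt constant primer region; full probe sequence given). Purified or IVT nuclear receptor:RXRα heterodimers (3:1 NR:RXRα, mostly 270:90 nM) or homodimers were incubated for 1 h in PBS with 2% milk and no ligand, then detected with Alexa488 antibodies. Fluorescence from o1-orientation probes (~5 replicates averaged) was converted to z-scores against 500 random hg19 background probes. Variable regions are seed direct-repeat (DR0–DR5) sites, all their single-nucleotide variants and half-site ablations.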
row,Sequence,PBM binding z-score
1,CCGACTGGGGCAGCAAGGTTACCATACCATCCGG,1.25
2,TCTTGTAGATCAAGCAGGTTATGAAAGCCTGAGT,0.521
3,CAGACTGGGGCATAAGGTTACCATAAGCCAGCCC,0.497
4,ACTATTTGTTGAGACGAGGGCAACCGATAGGTTG,0.711
5,ACTCGGAGGACAAGGGTCAGAGCTACGCCAGTGA,1.91
6,CGAACTAGGTCATCCAGGACAGCGAATACATTGA,4.63
7,GGAACGAGGGCAAGTTTATAGCAGAGTTTGATGG,1.32
8,TGAATGAGGTTATATGATCAGGGAACGTTGCAAA,1.33
9,CCTAGCAGGCCAGGGTCACTCAAGCATTTCGCTT,2.48
10,TCTTGTAGATCAGCAGGTTCAGAAAGCTGGCCAA,3.4
11,ATCGAAAGGTCGTGAGGTGAGTATGCAGAAAGGC,3.57
12,GCGACTGGGACAAAGCAGGTTACCATAAGGTTGG,-0.0797
13,ATATGTAGGATACATCCGGGTCATTCAGGCTATG,3.21
14,GCTATTAGTTGAAAGGGCAACCAAATGATTCTCG,0.604
15,ATCTCTAGGTAAGACTCAGTTCAGTGTAGAACGC,1.02
16,GCTGCTAGGTCAGGTTGTTCAGCTAACGGGTACG,0.65
17,ACCGACAGGTGATGAAGGTAACTCAGGCTATCAT,-0.148
18,CGAACTAGGTCATGCAGGACAGTGAATACATTGA,4.23
19,AGTCAAAGTTCATCTAGGTAACGTATGATATGCT,4.91
20,GCTTGTAGGTCAAGGTTAAGAAAGACTAAGCTAA,2.3

row,Sequence,PBM binding z-score
1,AGCCAAAGTTCACTAGGTAACGTAAGATTCAGCT,3.41
2,TCTTGTAGATCAAGCAGGTAAAGAAAGCCTGAGT,0.212
3,CGTCCAAGATCATAGGAGGTCAGTGAAGACAGAT,2.63
4,TCTGCTAGGTCAACGATGGGCAGCTAATCTGCTA,0.993
5,TCTTGTAGATGAACAGGAGGTTAAGAAAGATCGA,0.644
6,CAAACTAGGTCACAGAGGTCCAAGTCCGTGCGTA,5
7,ACAGACAGGTGATGATGGTAACTCAGGCTATCAT,-0.153
8,CCTTACGGGACAAGGTTATAGCACGGGTGGTACG,0.416
9,CGTCCAAGGTCAATGCTAGGTCAGTGAAAGCATT,4.81
10,CCAGACAGGTGAATGGTAACTCAGTCTGGTACGC,-0.231
11,CAAACTAGGTCAAGAGGCCAAAGTCCGCTTCCCG,2.16
12,TCATATAGGTAAAGGCTAGGTGAAAGTCCGATCT,0.546
13,AGAATGAGGTTATCAAGATCAGGGAATTGCGGTC,2.56
14,ATCTCTACGTAAAAGTTCAGTGAATCCCGAGGAT,1.1
15,CGAACTAGGTCAAGGACGGTGAATCTCCGCACGC,1.14
16,AGAACGAGGGCACGCTGATTTGATAGCAGAGTAG,0.858
17,CCGACTGGGGCAGAAAGGTTAGCATACCATCCGG,0.00712
18,AATACAGGGTCATCGTAGGCCAGGGTACGCACAG,5.25
19,CCTCGCAGGACAGAAGGTCAGAGCTGTCCGCTTT,0.93
20,CGAACGATGGCATGAGTTGATAGCAAATGCCGAT,-0.111
